Where a name gives a salt, the structure may show the parent alone.
tested on: Saccharomyces cerevisiae BY4741 SeMeCo community; test: z-score of subpopulation abundance vs DMSO median, subpopulation auxotrophic for HU; higher = larger share of this subpopulation than in DMSO controls; settings: 10 µM; 24 h; SM minimal medium; subpopulation (auxotrophy): HU
Description: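 Fluorescent four-plasmid SeMeCo (self-establishing metabolically cooperating S. cerevisiae BY4741 community; plasmids pH-mRuby2, pL-mWasabi, pU-eCFP, pM-TagRFP657) was grown 24 h in minimal SM medium with each Selleck FDA-approved drug at 10 µM in 384-well plates. Cells were fixed and imaged by high-content confocal microscopy. For each auxotrophic subpopulation (and the prototroph), a z-score gives the deviation from the DMSO vehicle-control population median.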

Compound | z-score of subpopulation abundance
O=C(O[C@H]1C[N+]2(CCCOc3ccccc3)CCC1CC2)C(O)(c1cccs1)c1cccs1 [Aclidinium Bromide] | 0.63
CC[C@@H](C(N)=O)N1CCCC1=O [Levetiracetam] | -0.75
CNC1CC(N)C(O)C(OC2OC(CO)C(O)C3OC4(OC(C(N)CO)C(O)C(O)C4O)OC23)C1O (stereo not given) [Hygromycin B] | -0.07
CN[C@@H]1[C@@H](O)[C@@H](O[C@@H]2[C@@H](O)[C@H](O[C@H]3O[C@H]([C@@H](C)O)[C@@H](O)[C@H](O)[C@H]3N)[C@@H](N)C[C@H]2N)OC[C@]1(C)O [Geneticin (G418 Sulfate)] | -0.46
CN1[C@@H]2CC[C@H]1C[C@@H](OC(=O)C(CO)c1ccccc1)C2 (stereo not given in full) [Atropine sulfate monohydrate] | 0.23
C=C[C@H]1CN2CC[C@H]1C[C@H]2[C@H](O)c1ccnc2ccccc12 [Cinchonidine] | -0.45
C#C[C@]1(O)C=C[C@H]2[C@@H]3CCC4=CC(=O)CC[C@@H]4[C@H]3CC[C@@]21CC [Gestodene] | -0.67
CC(C)(O)C(Cl)(Cl)Cl [Chlorobutanol] | 0.05
CCN(CC)CCOC(=O)C(O)(c1ccccc1)c1ccccc1 [Benactyzine hydrochloride] | 1.62
C[C@@H]1CC[C@H]2[C@@H](C)C(=O)O[C@@H]3O[C@@]4(C)CC[C@@H]1[C@]32OO4 [Artemisinin] | 0.58
C[N+]12CCC(CC1)C(OC(=O)C(O)(c1ccccc1)c1ccccc1)C2 (stereo not given) [Clidinium Bromide] | -0.29
CCN(C)C(=O)Oc1cccc([C@H](C)N(C)C)c1 [Rivastigmine] | 0.2
CC1(C)SC2C(N)C(=O)N2C1C(=O)O (stereo not given) [6-Aminopenicillanic acid] | 0.4
CN(C)[C@@H]1C(=O)C(C(N)=O)=C(O)[C@@]2(O)C(=O)C3=C(O)c4c(O)cccc4[C@@](C)(O)[C@H]3C[C@@H]12 [Tetracycline HCl] | -0.3
Cc1cc(C(C#N)c2ccc(Cl)cc2)c(Cl)cc1NC(=O)c1cc(I)cc(I)c1O (stereo not given) [Closantel] | 0.25
CC[C@H]1CN2CC[C@]3(C(=O)Nc4ccccc43)[C@@H]2C[C@@H]1/C(=C\OC)C(=O)OC [Rhynchophylline] | 0.35
COC(=O)C1=CCCN(C)C1 [Arecoline HBr] | 0.06
C=CC[C@]1(O)CC[C@H]2[C@@H]3CCC4=CC(=O)CCC4=C3C=C[C@@]21C [Altrenogest] | -1.33
CCN(C)C(=O)Oc1cccc([C@H](C)N(C)C)c1 [Rivastigmine Tartrate] | -0.86
Nc1ccncc1 [4-Aminopyridine] | 0.52

Compound | z-score of subpopulation abundance
C=CCN1C[C@H](C(=O)N(CCCN(C)C)C(=O)NCC)C[C@@H]2c3cccc4[nH]cc(c34)C[C@H]21 [Cabergoline] | 0.39
CC[N+](C)(CC)CCOC(=O)C(O)(c1ccccc1)c1ccccc1 [Methylbenactyzine Bromide] | -0.63
Nc1nc(N)nc(NC2CC2)n1 [Cyromazine] | 0.05
Oc1cc(Cl)ccc1Oc1ccc(Cl)cc1Cl [Triclosan] | 0.43
O=C(O[C@H]1C[C@H]2CC[C@@H](C1)[N+]21CCCC1)C(O)(c1ccccc1)c1ccccc1 [Trospium chloride] | 0.09
O=c1cccc2n1C[C@@H]1CNC[C@H]2C1 [Cytisine] | -0.56
CN[C@@H]1[C@@H](O)[C@@H](O[C@@H]2[C@@H](O)[C@H](O[C@H]3O[C@H](CN)CC[C@H]3N)[C@@H](N)C[C@H]2N)OC[C@]1(C)O.CN[C@@H]1[C@@H](O)[C@@H](O[C@@H]2[C@@H](O)[C@H](O[C@H]3O[C@H]([C@@H](C)N)CC[C@H]3N)[C@@H](N)C[C@H]2N)OC[C@]1(C)O.CN[C@@H]1[C@@H](O)[C@@H](O[C@@H]2[C@@H](O)[C@H](O[C@H]3O[C@H]([C@@H](C)NC)CC[C@H]3N)[C@@H](N)C[C@H]2N)OC[C@]1(C)O [Gentamicin Sulfate] | -0.53
CN(C)[C@@H]1C(=O)C(C(N)=O)=C(O)[C@@]2(O)C(=O)C3=C(O)c4c(O)cccc4[C@@](C)(O)[C@H]3[C@H](O)[C@@H]12 [Oxytetracycline Dihydrate] | -0.06
CN1[C@@H]2C[C@@H](OC(=O)[C@H](CO)c3ccccc3)C[C@H]1[C@@H]1O[C@@H]12 [Scopolamine HBr trihydrate] | -0.46
NC(=O)CN1CCCC1=O [Piracetam] | 0.46
CCC1=C[C@H]2CN3CCc4c([nH]c5ccccc45)[C@](C(=O)OC)(C2)[C@H]13 [Catharanthine] | -0.39
CCCN1C[C@H](CSC)C[C@@H]2c3cccc4[nH]cc(c34)C[C@H]21 [Pergolide Mesylate] | -0.93
Oc1cccc2cccnc12 [8-Hydroxyquinoline] | -1.16
CN(C)C(=O)Oc1cccc([N+](C)(C)C)c1 [Neostigmine Bromide] | -0.26
C[CH2][Hg][S]c1ccccc1C(=O)[O-].[Na+] [Thimerosal] | 6.59
CN1C(=O)COc2c(C(=O)NC3CN4CCC3CC4)cc(Cl)cc21 (stereo not given) [Azasetron HCl] | -0.34
COc1ccc(C(CN(C)C)C2(O)CCCCC2)cc1 (stereo not given) [Venlafaxine] | 0.4
O=[N+]([O-])C(Br)(CO)CO [Bronopol] | 0.4
CC[C@@]1(O)C(=O)OCc2c1cc1n(c2=O)Cc2cc3ccccc3nc2-1 [Camptothecin] | -0.74
NCCc1c[nH]c2ccc(O)cc12 [Serotonin HCl] | -0.18

Reference: the supplement of paper PMC8975748
